Reference: PubChem BioAssay AID1159580 (chemical genetic matrix, 2015)
The whole screen tested about 5,500 compounds, of which about 2,000 (36%) were called active. About 18% were inconclusive and are not listed. No stated cut-off is given here; in the data, active means normalized growth mostly below about 0.91 (no sharp cut-off); inconclusive means no clear call, values can overlap the other calls; inactive means mostly above about 0.92. Some of the results follow.

Assay: chemical genetic growth profiling, strain panel (AID 1159580);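 further: tested at 20 µM; growth read once vehicle control cultures reached saturation at 30 °C; 1 = growth at the plate median or of vehicle wells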
Conditions: S. cerevisiae deletion strains, growth OD
[1] = locus YAL013W, strain DEP1, stronger effect = lower value
[2] = locus YAL040C, strain CLN3, stronger effect = lower value
[3] = locus YCL061C, strain MRC1 (second series), stronger effect = lower value
[4] = locus YDR363W, strain ESC2, stronger effect = lower value
[5] = locus YER002W, strain NOP16, stronger effect = lower value
[6] = locus YGR229C, strain SMI1, stronger effect = lower value
[7] = locus YMR307W, strain GAS1, stronger effect = lower value
[8] = locus YNL175C, strain NOP13, stronger effect = lower value
[9] = locus YNL197C, strain WHI3, stronger effect = lower value
[10] = locus YNL224C, strain SQS1, stronger effect = lower value
[11] = locus YOR083W, strain WHI5 (second series), stronger effect = lower value
[12] = locus YHR030C, strain SLT2, stronger effect = lower value
[13] = locus YHR079C, strain IRE1, stronger effect = lower value
[14] = locus YJL095W, strain BCK1, stronger effect = lower value
[15] = locus YJR066W, strain TOR1, stronger effect = lower value
[16] = locus YLR113W, strain HOG1, stronger effect = lower value
[17] = locus YNL183C, strain NPR1, stronger effect = lower value
[18] = locus YOR231W, strain MKK1, stronger effect = lower value
[19] = locus YPL256C, strain CLN2, stronger effect = lower value

Measured: normalized growth

[Li+]
inactive: [1] 1.01 | [2] 0.996 | [3] 1.01 | locus YDR150W, strain NUM1, stronger effect = lower value 1.02 | [4] 1.01 | [5] 1 | [6] 1.02 | [7] 0.994 | [8] 1 | [9] 1.02 | [10] 1 | [11] 1.01 | locus YPL241C, strain CIN2, stronger effect = lower value 1.01

c1ccc(-c2ccc(C(c3ccccc3)n3ccnc3)cc2)cc1 (stereo not drawn)
active: locus YAL021C, strain ccr4, stronger effect = lower value 0.0644 | locus YAL026C, strain drs2, stronger effect = lower value 0.0618 | locus YAL030W, strain snc1, stronger effect = lower value 0.0587 | locus YBL061C, strain skt5, stronger effect = lower value 0.0709 | locus YBR009C, strain hhf1, stronger effect = lower value 0.0624 | locus YBR023C, strain chs3, stronger effect = lower value 0.0697 | locus YBR171W, strain sec66, stronger effect = lower value 0.0929 | locus YBR231C, strain swc5, stronger effect = lower value 0.0689 | locus YBR279W, strain paf1, stronger effect = lower value 0.0719 | locus YCL011C, strain gbp2, stronger effect = lower value 0.0606 | locus YCL016C, strain dcc1, stronger effect = lower value 0.0733 | locus YCL069W, strain vba3, stronger effect = lower value 0.066 | locus YCR088W, strain abp1, stronger effect = lower value 0.0692 | locus YDL005C, strain med2, stronger effect = lower value 0.0767 | locus YDL040C, strain nat1, stronger effect = lower value 0.0668 | locus YDR001C, strain nth1, stronger effect = lower value 0.067 | locus YDR069C, strain doa4, stronger effect = lower value 0.0703 | locus YDR137W, strain rgp1, stronger effect = lower value 0.127 | locus YDR159W, strain sac3, stronger effect = lower value 0.0937 | locus YDR195W, strain ref2 0.13 | locus YDR297W, strain sur2, stronger effect = lower value 0.0659 | locus YDR334W, strain swr1, stronger effect = lower value 0.0716 | locus YDR335W, strain msn5, stronger effect = lower value 0.0638 | locus YDR392W, strain spt3, stronger effect = lower value 0.0713 | locus YEL003W, strain gim4, stronger effect = lower value 0.0535 | locus YEL037C, strain rad23, stronger effect = lower value 0.0622 | locus YEL061C, strain CIN8 (second series), stronger effect = lower value 0.0652 | locus YER015W, strain faa2, stronger effect = lower value 0.0699 | locus YER016W, strain bim1, stronger effect = lower value 0.0698 | locus YER111C, strain swi4, stronger effect = lower value 0.0902 | locus YER155C, strain BEM2 (second series), stronger effect = lower value 0.0914 | locus YFR010W, strain ubp6, stronger effect = lower value 0.0846 | locus YGL167C, strain pmr1, stronger effect = lower value 0.124 | locus YGL173C, strain kem1, stronger effect = lower value 0.0886 | locus YGL227W, strain vid30, stronger effect = lower value 0.077 | locus YGL240W, strain doc1, stronger effect = lower value 0.108 | locus YGL253W, strain hxk2, stronger effect = lower value 0.0596 | locus YHR013C, strain ard1, stronger effect = lower value 0.105 | locus YHR027C, strain rpn1, stronger effect = lower value 0.0776 | [12] 0.105 | [13] 0.13 | locus YHR142W, strain chs7, stronger effect = lower value 0.0799 | locus YJL092W, strain hpr5, stronger effect = lower value 0.0642 | locus YJL095W, strain BCK1 (second series), stronger effect = lower value 0.0592 | [14] 0.127 | locus YJL115W, strain asf1, stronger effect = lower value 0.087 | locus YJL129C, strain trk1, stronger effect = lower value 0.102 | locus YJL154C, strain vps35, stronger effect = lower value 0.0754 | locus YJL164C, strain tpk1, stronger effect = lower value 0.0615 | locus YJL166W, strain qcr8, stronger effect = lower value 0.0657 | locus YJL187C, strain SWE1, stronger effect = lower value 0.0683 | [15] 0.0151 | locus YKL160W, strain elf1, stronger effect = lower value 0.0739 | locus YKR026C, strain gcn3, stronger effect = lower value 0.0725 | locus YKR091W, strain srl3, stronger effect = lower value 0.066 | locus YLL001W, strain dnm1, stronger effect = lower value 0.0668 | locus YLL026W, stronger effect = lower value 0.0595 | locus YLL041C, strain sdh2, stronger effect = lower value 0.0629 | locus YLR027C, strain aat2, stronger effect = lower value 0.0596 | [16] 0.164 | locus YLR221C, strain rsa3, stronger effect = lower value 0.0622 | locus YLR258W, strain gsy2, stronger effect = lower value 0.0654 | locus YLR262C, strain YPT6 (second series), stronger effect = lower value 0.0894 | locus YLR320W, strain mms22, stronger effect = lower value 0.0767 | locus YLR342W, strain FKS1, stronger effect = lower value 0.0755 | locus YLR357W, strain rsc2, stronger effect = lower value 0.128 | locus YLR370C, strain arc18, stronger effect = lower value 0.0619 | locus YLR384C, strain iki3, stronger effect = lower value 0.0674 | locus YML120C, strain ndi1, stronger effect = lower value 0.0564 | locus YMR058W, strain fet3, stronger effect = lower value 0.068 | locus YMR125W, strain sto1, stronger effect = lower value 0.082 | locus YMR129W, stronger effect = lower value 0.0621 | locus YMR205C, strain PFK2, stronger effect = lower value 0.0925 | locus YMR231W, strain pep5, stronger effect = lower value 0.179 | locus YNL071W, strain lat1, stronger effect = lower value 0.0616 | [17] 0.0338 | locus YNL209W, strain ssb2, stronger effect = lower value 0.0868 | locus YNL248C, strain rpa49, stronger effect = lower value 0.0877 | locus YNL322C, strain KRE1 (second series), stronger effect = lower value 0.08 | locus YNR049C, strain mso1, stronger effect = lower value 0.0653 | locus YOR001W, strain rrp6, stronger effect = lower value 0.075 | locus YOR070C, strain gyp1, stronger effect = lower value 0.0635 | locus YOR080W, strain dia2, stronger effect = lower value 0.0729 | locus YOR083W, strain WHI5, stronger effect = lower value 0.0687 | locus YOR106W, strain vam3, stronger effect = lower value 0.0685 | [18] 0.141 | locus YOR265W, strain rbl2, stronger effect = lower value 0.0651 | locus YOR270C, strain vph1, stronger effect = lower value 0.0985 | locus YOR290C, strain snf2, stronger effect = lower value 0.0719 | locus YPL051W, strain arl3, stronger effect = lower value 0.0743 | locus YPL078C, strain atp4, stronger effect = lower value 0.07 | locus YPL106C, strain sse1, stronger effect = lower value 0.116 | locus YPL240C, strain hsp82, stronger effect = lower value 0.0631 | [19] 0.153

c1ccc2c(c1)OCC(C1=NCCN1)O2 (stereo not drawn)
inactive: [1] 1.02 | [2] 1 | [3] 1 | [4] 1.03 | [5] 0.987 | locus YGR078C, strain PAC10, stronger effect = lower value 1.01 | [6] 1.02 | locus YJR075W, strain HOC1, stronger effect = lower value 1 | locus YMR263W, strain SAP30, stronger effect = lower value 1.02 | [7] 0.996 | [8] 1.02 | [9] 1.01 | [10] 1.01 | [11] 0.996 | locus YPL055C, strain LGE1, stronger effect = lower value 1.01

O=C(NCc1ccco1)c1csc(C2COc3ccccc3O2)n1 (stereo not drawn)
inactive: locus YAR019C, strain CDC15, stronger effect = lower value 0.916 | locus YBL105C, strain PKC1, stronger effect = lower value 0.917 | locus YBR135W, strain CKS1, stronger effect = lower value 0.918 | locus YBR136W, strain MEC1, stronger effect = lower value 0.925 | locus YBR160W, strain CDC28, stronger effect = lower value 0.914 | locus YDL017W, strain CDC7, stronger effect = lower value 0.925 | locus YDL028C, strain MPS1, stronger effect = lower value 0.919 | locus YDL101C, strain DUN1, stronger effect = lower value 0.964 | locus YDL108W, strain KIN28, stronger effect = lower value 0.937 | locus YDL132W, strain cdc53, stronger effect = lower value 0.897 | locus YDL214C, strain PRR2, stronger effect = lower value 0.854 | locus YDR226W, strain ADK1, stronger effect = lower value 0.923 | locus YDR477W, strain SNF1, stronger effect = lower value 0.773 | locus YER123W, strain YCK3, stronger effect = lower value 0.663 | locus YER133W, strain GLC7, stronger effect = lower value 0.902 | locus YFL009W, strain cdc4, stronger effect = lower value 0.913 | locus YFL029C, strain CAK1, stronger effect = lower value 0.915 | locus YFR003C, strain YPI1, stronger effect = lower value 0.931 | locus YFR028C, strain CDC14, stronger effect = lower value 0.936 | locus YGR040W, strain KSS1, stronger effect = lower value 0.868 | locus YGR052W, strain FMP48, stronger effect = lower value 0.802 | [13] 0.712 | locus YHR082C, strain KSP1, stronger effect = lower value 0.896 | locus YHR205W, strain SCH9, stronger effect = lower value 0.894 | locus YIL147C, strain SLN1, stronger effect = lower value 0.922 | [14] 0.689 | locus YJL128C, strain PBS2, stronger effect = lower value 0.98 | locus YJL157C, strain FAR1, stronger effect = lower value 0.797 | locus YJR016C, strain ILV3, stronger effect = lower value 0.904 | [15] 0.745 | locus YKL048C, strain ELM1, stronger effect = lower value 0.906 | locus YKL067W, strain YNK1, stronger effect = lower value 0.841 | locus YKL101W, strain HSL1, stronger effect = lower value 0.873 | locus YKL193C, strain SDS22, stronger effect = lower value 0.932 | locus YKL203C, strain TOR2, stronger effect = lower value 0.851 | locus YLR133W, strain CKI1, stronger effect = lower value 0.845 | locus YLR403W, strain SFP1, stronger effect = lower value 0.839 | locus YML070W, strain DAK1, stronger effect = lower value 0.689 | locus YMR001C, strain CDC5, stronger effect = lower value 0.919 | locus YMR205C, strain PFK2 (second series), stronger effect = lower value 0.893 | locus YMR277W, strain FCP1, stronger effect = lower value 0.915 | locus YNL006W, strain LST8, stronger effect = lower value 0.926 | locus YNL020C, strain ARK1, stronger effect = lower value 0.843 | locus YNL161W, strain CBK1, stronger effect = lower value 0.921 | [17] 0.737 | locus YNL207W, strain RIO2, stronger effect = lower value 0.915 | locus YNL222W, strain SSU72, stronger effect = lower value 0.917 | locus YOL078W, strain AVO1, stronger effect = lower value 0.928 | locus YOR119C, strain RIO1, stronger effect = lower value 0.894 | [18] 0.746 | locus YOR329C, strain SCD5, stronger effect = lower value 0.909 | locus YPL031C, strain PHO85, stronger effect = lower value 0.85 | locus YPL153C, strain RAD53, stronger effect = lower value 0.773 | locus YPL204W, strain HRR25, stronger effect = lower value 0.796 | locus YPL209C, strain IPL1, stronger effect = lower value 0.923 | locus YPR025C, strain CCL1, stronger effect = lower value 0.916 | locus YPR106W, strain ISR1, stronger effect = lower value 0.956 | locus YPR111W, strain DBF20, stronger effect = lower value 0.947 | strain NNK1, stronger effect = lower value 0.944 | strain TSCII, stronger effect = lower value 0.92
active: locus YDR052C, strain DBF4, stronger effect = lower value 0.909 | locus YDR054C, strain cdc34, stronger effect = lower value 0.875 | locus YFR019W, strain FAB1, stronger effect = lower value 0.711 | locus YGR092W, strain DBF2, stronger effect = lower value 0.154 | [12] 0.623 | locus YJR066W, strain TOR1 (second series), stronger effect = lower value 0.343 | [16] 0.811 | locus YNL307C, strain MCK1 (second series), stronger effect = lower value 0.585 | locus YOL136C, strain PFK27, stronger effect = lower value 0.66 | locus YOR061W, strain CKA2, stronger effect = lower value 0.586 | [19] 0.754
